Screening results (PubChem)
DENV2 CPE rescue: protects cells from dengue virus 2 cytopathic effect; DENV2-infected cells, cytopathic effect rescue, plate reader; CPE inhibition, % at 9.99 µM; actives 1.7% (n = 350,000); in the data active = CPE inhibition above about 20%, passing the limit was not always enough; inconclusive = no clear call, values can overlap the other calls; tested in BHK-21 cells;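 also: 0% = median of neutral control wells and 100% = median of positive control wells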
ERAP1 HTS inh: inhibitors of human ERAP1 aminopeptidase; actives 0.15% (n = 340,000); inhibition, % at 10.7 µM; Q9NZ08; recombinant ERAP1, Leu-AMC fluorescence, 60 min;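 active = mean replicate inhibition of at least 30%, or all replicates individually reaching that 30% level; inactive = mean below 30% and not every replicate reaching it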;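 also: 0% = neutral control wells and 100% = L-leucinethiol positive control wells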
AF4-AF9 inh: inhibitors of human MLL-AF4/AF9 interaction; P42568; AlphaScreen, biotin-AF4 peptide binding to FLAG-AF9; inhibition, % at 10 µM; actives 0.47% (n = 350,000); AID 651704;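 active = every replicate reaching a set inhibition limit, whatever the replicate mean, cut at about 25% in these data; inconclusive = mean inhibition reaches that limit but some replicates miss it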;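 also: 0% = plate neutral control median and 100% = total signal loss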
RAD52 anneal inh: inhibitors of human RAD52 DNA annealing. recombinant RAD52 DNA annealing, FRET fluorescence. P43351. actives 0.46% (n = 360,000). inhibition, % at 18.7 µM;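 active = every replicate showing at least 50% inhibition; inconclusive = mean inhibition at least 50% but not in every replicate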
Target sequence (P43351 whole entry, looked up): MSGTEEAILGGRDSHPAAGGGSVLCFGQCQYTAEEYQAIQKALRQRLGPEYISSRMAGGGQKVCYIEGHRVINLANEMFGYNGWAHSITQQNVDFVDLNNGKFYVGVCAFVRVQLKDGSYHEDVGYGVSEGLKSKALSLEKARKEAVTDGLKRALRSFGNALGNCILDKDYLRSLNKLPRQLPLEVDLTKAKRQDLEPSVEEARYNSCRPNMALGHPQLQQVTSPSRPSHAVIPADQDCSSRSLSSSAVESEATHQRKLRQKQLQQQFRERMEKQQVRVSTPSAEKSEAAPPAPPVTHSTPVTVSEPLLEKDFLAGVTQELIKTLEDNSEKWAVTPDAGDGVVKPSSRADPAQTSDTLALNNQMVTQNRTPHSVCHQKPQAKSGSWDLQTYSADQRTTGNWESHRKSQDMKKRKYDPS
FGF22 binding: FGF22 (human) thermal shift binding | recombinant FGF22 thermal shift, SYPRO orange fluorescence; percent of sucrose octasulfate shift, DMSO zero | activity (Tm shift, normalised), % at 9.99 µM | actives 1.5% (n = 340,000) | Q9HCT0 | AID 651658;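 active = mean Tm shift, scaled 0 neutral to 100 positive control, at about 1.3% or above, every replicate too, limit read from the data; inconclusive = no clear call, values can overlap the other calls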
Target sequence (Q9HCT0 whole entry, looked up): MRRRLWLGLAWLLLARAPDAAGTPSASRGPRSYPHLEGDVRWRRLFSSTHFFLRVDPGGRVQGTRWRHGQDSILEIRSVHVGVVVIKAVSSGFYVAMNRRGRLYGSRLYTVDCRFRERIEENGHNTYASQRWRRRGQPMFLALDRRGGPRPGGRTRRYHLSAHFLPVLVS
Numbers without * were called inactive; ? = inconclusive; . = not tested or not shown; ! = a repeat was not active. Most compounds without a hit are left out; they make up all but 4% or so of the library.

SMILES	DENV2 CPE rescue	ERAP1 HTS inh	AF4-AF9 inh	RAD52 anneal inh	FGF22 binding
CC(C)NC(=O)Nc1ccc2c(c1)CC(=O)N([C@@H](C)CO)C[C@@H](C)[C@@H](CN(C)Cc1ccc(C(=O)Nc3ccccc3N)cc1)O2	11	0	0	6	0
C[C@H](CO)N1C[C@H](C)[C@H](CN(C)C)Oc2cc(-c3cncnc3)ccc2S1(=O)=O	0	2	-5	1	0
O=C(CN(CC1CCCO1)C(=O)CNS(=O)(=O)c1ccccc1)NCc1ccco1 (stereo not given)	.	0	1	-4	43*
CCNC(=O)C[C@@H]1CC[C@H]2[C@H](COc3ccc(NC(=O)c4ccccc4)cc3C(=O)N2C)O1	14	0	0	2	1
CC(C)NC(=O)N(C)C[C@H]1Oc2cc(C#Cc3ccc(F)cc3)ccc2S(=O)(=O)N([C@H](C)CO)C[C@@H]1C	15	0	0	10	0
C[C@@H]1CN([C@@H](C)CO)C(=O)c2cccc(NS(=O)(=O)c3ccc(F)cc3)c2O[C@@H]1CN(C)Cc1ccc(C(=O)Nc2ccccc2N)cc1	-7	-1	-6	-3	0
COc1ccc(S(=O)(=O)N(C)C[C@H]2OCCCC[C@@H](C)Oc3ccc(NS(=O)(=O)c4ccc(F)cc4)cc3C(=O)N([C@@H](C)CO)C[C@H]2C)cc1	10	1	-1	3	0
CCC(=O)N1CC(=O)N2[C@@H](CO)[C@H](c3ccc(-c4ccncc4)cc3)[C@@H]2C1	6	7	-1	13	.
Cc1ccc(SCC(=O)Nc2nccs2)cc1	12	3	-3	-4	43*
Cc1ccc(S(=O)(=O)Nc2ccc3c(c2)CC(=O)N([C@H](C)CO)C[C@H](C)[C@H](CN(C)Cc2ccc(Oc4ccccc4)cc2)O3)cc1	50*	-3	-11	-8	-1
COc1ccccc1-c1ccc2c(c1)[C@H]1[C@H](CCN1S(=O)(=O)c1ccccc1F)[C@H](CO)N2	23*	-1	-4	34	-1
O=C(C[C@H]1CC[C@H]2[C@@H](COC[C@@H](O)CN2Cc2ccc(Oc3ccccc3)cc2)O1)N1CCCCC1	24*	3	2	10	0
CO[C@@H]1CN(C)C(=O)c2ccc(NC(=O)c3cc(C)on3)cc2OC[C@H](C)N(C(=O)C2CC2)C[C@H]1C	32*	0	-2	-12	0
COCC(=O)Nc1ccc2c(c1)OC[C@@H](C)N(Cc1cc(F)ccc1F)C[C@@H](C)[C@@H](OC)CN(C)C2=O	31*	1	0	3	0
O=C(/C=C\c1ccco1)c1ccc(NC(=O)c2ccco2)cc1	4	1	1	-31	43*
CCOc1ccc(CN2CCN(Cc3nc(C(C)C)cs3)CC2CCO)cc1 (stereo not given)	1	5	2	-1	43*
COc1ccc(CN(C)C[C@H]2OCCCC[C@@H](C)Oc3ccc(NS(=O)(=O)c4cn(C)cn4)cc3C(=O)N([C@H](C)CO)C[C@@H]2C)cc1	52*	-5	-9	12	1
CCN1CCN(c2cc(C)c3cc(NC(=S)N4CCCC4)ccc3n2)CC1	.	-2	1	25	0
C=CC#CC1(O)CC(C)[N+](C)(C)CC1C (stereo not given)	.	106*	-7	-19	0
O=C(CN1CCOCC1)N[C@H]1CC[C@H](CCNS(=O)(=O)c2ccccc2F)O[C@@H]1CO	-9	.	1	-5	0
C[C@@H]1CN([C@@H](C)CO)C(=O)c2cccc(NC(=O)c3cnccn3)c2O[C@H]1CN(C)C(=O)Nc1ccc(F)cc1	-4	-3	-3	-2	0
COc1ccc(N=C2S/C(=C\c3ccc(OCC(=O)O)cc3)C(=O)N2CCc2c[nH]c3ccccc23)cc1	5	5	35*	-26	1
CCCNC(=S)NNC(=O)c1cc(-c2cccnc2)nc2ccccc12	-8	-2	-3	-5	0
CCCN1C[C@@H](C)[C@@H](OC)CN(C)C(=O)c2cc(NC(=O)C3CCOCC3)ccc2OC[C@H]1C	26*	-3	-3	-3	0
Cc1cc(C(=O)Nc2cccc3c2O[C@H](CN(C)C)[C@H](C)CN([C@@H](C)CO)C3=O)n(C)n1	28*	2	-2	8	0
SMILES	DENV2 CPE rescue	ERAP1 HTS inh	AF4-AF9 inh	RAD52 anneal inh	FGF22 binding
COc1cccc(NC(=O)Nc2ccc3c(c2)C(=O)N(C)[C@H]2CC[C@H](CC(=O)NCCc4ccccc4)O[C@@H]2CO3)c1	-5	-1	4	-12	0
Cc1cccc(C)c1NC(=O)CN1CCN(C(=O)c2cc(C3CC3)nn2-c2ccccc2)CC1	81*	-2	-2	-8	0
Cc1cccc(N2CCN(C(C(=O)NCc3ccccc3)c3ccc(F)cc3)CC2)c1C (stereo not given)	59*	-3	.	0	0
CC(C)Oc1ccc(C(CC(=O)O)n2cnnn2)cc1 (stereo not given)	5	0	-2	-6	43*
O=C(NC1CCCCC1)[C@@H]1[C@@H](CO)[C@@H]2Cn3c(cccc3=O)[C@H]1N2Cc1cccnc1	136*	-1	1	-12	1
CCC(=O)Nc1ccc2c(c1)OC[C@@H](C)N(CCC(F)(F)F)C[C@H](C)[C@H](OC)CN(C)C2=O	-1	0	0	-3	0
C/C(=N\Nc1nc(C)cc(=O)[nH]1)C1CC1	?	11	-1	-11	0
O=C(c1ccccc1)N1CC[C@@H]2[C@H](CO)Nc3ccc(C#CC4CCCCC4)cc3[C@@H]21	-3	-3	-3	-48	.
COc1ccc2c3c(n(C)c2c1)[C@H](CO)N(S(C)(=O)=O)CC31CN(C(=O)C2CC2)C1	-10	.	0	.	0
O=C(/C=C/c1c(Cl)nc2ccccn12)Nc1ccc(F)cc1	-3	-2	2	-9	44*
Cc1ccc(-c2ccc([C@H]3[C@H]4CN(S(=O)(=O)c5cccc(C)c5)CCCCN4[C@H]3CO)cc2)cc1	-8	4	-9	26	1
NCC[C@@H]1CC[C@@H](NC(=O)C2CCCC2)[C@@H](CO)O1	36*	-1	0	-4	0
CCCNC(=O)C[C@@H]1CC[C@@H]2[C@@H](COc3ccc(NC(=O)c4cccc(F)c4)cc3C(=O)N2C)O1	-7	-3	-2	-5	0
Cc1ccc(/C=N/NC(=O)Cn2cnc3ccccc32)cc1	14	-3	-1	-12	0
